For one molecule, Potency results are on record in ChEMBL document CHEMBL1201862, “PubChem BioAssay data set” (2004).

Molecules are shown by their SMILES. Out of some 18,000 compounds screened, about 750 (4.2%) were called active. Not shown: some 13% with an inconclusive outcome. No cut-off for these calls is given here. The sample as a whole holds a higher share of actives than the screen did.

A short description of the test: qHTS for Inhibitors of binding or entry into cells for Lassa Virus. For orientation: qHTS replaces the single test concentration by a dilution series.
Consider `CC12C(=O)OC(=O)C1(C)C1CCC2O1` (stereo unspecified), for which the Potency was 562 µM (active).
